Screening results: PubChem BioAssay, The Scripps Research Institute Molecular Screening Center
Sampled rows, rich in hits. Any-hit rate of the full collection: about 3.4%.
MITF primary: human MITF inhibition, primary screen. O75030. AlphaScreen MITF homodimerization, bead proximity signal. inhibition, % at 2.6 µM. 650,000 tested, 0.91% active; in the data active = inhibition above about 50%
Target sequence (O75030 whole entry, looked up): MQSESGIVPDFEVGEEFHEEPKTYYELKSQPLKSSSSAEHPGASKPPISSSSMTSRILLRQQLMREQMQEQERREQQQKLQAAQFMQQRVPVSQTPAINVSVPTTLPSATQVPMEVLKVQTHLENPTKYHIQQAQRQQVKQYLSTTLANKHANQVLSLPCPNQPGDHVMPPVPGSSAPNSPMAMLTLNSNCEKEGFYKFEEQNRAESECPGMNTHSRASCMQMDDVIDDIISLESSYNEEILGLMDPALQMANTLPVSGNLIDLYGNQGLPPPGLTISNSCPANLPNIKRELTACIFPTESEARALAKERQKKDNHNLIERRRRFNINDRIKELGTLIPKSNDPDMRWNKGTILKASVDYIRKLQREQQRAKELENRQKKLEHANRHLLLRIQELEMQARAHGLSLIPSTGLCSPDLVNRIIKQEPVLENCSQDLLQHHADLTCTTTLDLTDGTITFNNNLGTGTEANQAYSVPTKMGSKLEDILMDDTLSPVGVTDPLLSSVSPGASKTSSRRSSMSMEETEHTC
FBW7 act: activators of human E3 ligase FBW7; Q969H0; AlphaScreen FBW7–phospho-cyclin E peptide binding, activator screen; normalized activity (activation), % at 26.1 µM; 650,000 tested, 0.13% active; in the data active = normalized activity above about 1.9%;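 note: purified mutant Fbw7 with reduced substrate affinity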
TEAD-YAP block: TEAD-YAP interaction inhibition; AID 1259422; HEK-TIYL cells, TEAD-Gal4/YAP UAS-luciferase luminescence; 640,000 tested, 1.4% active; inhibition, % at 9.12 µM; in the data active = inhibition above about 32%
GPR151 activ: human GPR151 activation. activation, % at 11.2 µM. Q8TDV0. PathHunter beta-arrestin GPR151 cells, luminescence. AID 1508602. 650,000 tested, 1% active; in the data active = activation above about 4.9%
GPR151 confirm: human GPR151 activation, confirmation screen. activation, % at 11.2 µM. AID 1508609. 6,700 tested, under 10 active. shares compounds with GPR151 activ. GPR151 PathHunter beta-arrestin cells, luminescence, 90 min; % of EA-reagent control over plate median;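 active = mean percent activation across replicates above the confirmation screen cutoff of 4.91%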
GPR119 counter: activates human GPR119 in a GPR151 counter-screen; shares compounds with GPR151 activ; GPR119 PathHunter beta-arrestin cells, luminescence, 90 min; 0 = compound-well median, 100 = enzyme-acceptor control; activation, % at 11.2 µM; 6,700 tested, 0.3% active; AID 1508611;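 active = mean percent activation in the counterscreen above 29.09%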;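 note: counterscreen on off-target GPR119 to flag nonselective hits from the GPR151 activator screen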
Hits are given with their value; 0 = inactive; - = no result given; ! = not confirmed by another sample.

SMILES	MITF primary	FBW7 act	TEAD-YAP block	GPR151 activ	GPR151 confirm	GPR119 counter
CSCCC(C)N1CCC(Oc2ccc(C(=O)NCc3ccncc3)cc2)CC1 (stereo unspecified)	0	0	0	5.0	0	0
CCC(Br)C(=O)NCCc1ccc(OC)c(OC)c1 (stereo unspecified)	0	0	0	5.2	0	0
CC(=O)Nc1cccc(Nc2nc3ccccc3n3nnnc23)c1	0	0	0	0	-	-
COc1ccc(OC)c(NC(=O)CC2C(=O)NCCN2C(=O)C(F)(F)F)c1 (stereo unspecified)	0	0	0	7.0	0	0
OC(COCc1ccc(Cl)cc1)CN1CCCC1 (stereo unspecified)	0	0	0	0	-	-
COc1cc(C(=O)n2nc(N)c3cc4ccc(C)cc4nc32)cc(OC)c1OC	0	0	41	7.8	0	0
CCOc1ccccc1/C=C1\N=C(c2ccc(C)cc2)OC1=O	0	0	0	0	-	-
Cc1cc(N2C(=O)c3ccc(C(=O)N4CCCCC4C)cc3C2=O)no1 (stereo unspecified)	0	0	0	0	-	-
CC(C)CCNc1c(-c2ccccc2)c(=O)c1=O	0	0	0	6.9	0	0
COc1ccc(/C=N/Nc2ccc3ccccc3n2)cc1O	0	0	0	0	-	-
COCCn1ccc2c(OCC(=O)Nc3ccc(C)cc3)cccc2c1=O	0	0	0	0	-	-
C=CCOC(=O)C1C(c2ccc(Cl)cc2)c2c([nH][nH]c2=O)CC1(C)O (stereo unspecified)	0	0	0	0	-	-
Cc1cc(OCC(=O)NCc2nc(-c3ccccc3)no2)cc(C)c1Br	0	0	0	11	0	0
CC(=O)Nc1ccc(S(=O)(=O)Nc2ccc(C(F)(F)F)cc2[N+](=O)[O-])cc1	0	0	0	7.8	0	0
O=C(CCN1C(=O)C2C3C=CC(C3)C2C1=O)N1CCN(c2ccccc2F)CC1 (stereo unspecified)	0	0	0	5.1	0	0
O=C(c1ccc(Cl)cc1)N1CCN(c2ccc([N+](=O)[O-])c(NCc3ccco3)c2)CC1	0	0	0	6.0	0	0
CC1CCCN(C(=O)C(C)(C)Oc2ccc(Cl)cc2)C1 (stereo unspecified)	0	0	0	0	-	-
O=C1CCCN1CCCNc1nc(NCCCN2CCCC2=O)c2ncn(C3CCCCC3)c2n1	0	0	0	0	-	-
CCCN(CCC)CCNS(=O)(=O)c1ccc2c(c1)oc(=O)n2C	0	0	0	7.6	0	0
Cc1cc(C)nc(NNS(=O)(=O)c2ccc(Cl)cc2)n1	0	0	0	5.9	0	0
COc1cccc(CNC(=O)c2ccc(CNc3c(N4CCOCC4)c(=O)c3=O)cc2)c1	0	0	0	8.6	0	0
CC(Oc1ccccc1)C(=O)Nc1ccccc1O (stereo unspecified)	0	0	0	5.3	0	0
COc1ccc2c(c1OC)C(=O)NC(C)=C(C(=O)OC(C)(C)C)C2O (stereo unspecified)	0	0	0	12	0	0
COc1ccc(/C=C/C(=O)Nc2ccc(C(C)=O)cc2)cc1OC	0	0	0	0	-	-
COC1CC2C(CC1(C)OC(=O)c1cc([N+](=O)[O-])cc([N+](=O)[O-])c1)C2(C)C (stereo unspecified)	0	0	0	0	-	-
SMILES	MITF primary	FBW7 act	TEAD-YAP block	GPR151 activ	GPR151 confirm	GPR119 counter
COc1cc(C2C(C#N)=C(N)Oc3n[nH]c(-c4cccc([N+](=O)[O-])c4)c32)cc(OC)c1O (stereo unspecified)	0	0	0	6.0	0	0
Cc1ccc(N2C(=O)c3ccc(C(=O)N4CCCCC4C)cc3C2=O)cc1 (stereo unspecified)	0	0	0	5.0	0	0
COc1ccc(C(=O)N2CCN(Cc3cc(OC)c(O)c(OC)c3)CC2)cc1	0	0	0	0	-	-
CC1=C(C(=O)OC2CCCCC2)C(c2cccc(I)c2)C2=C(CC(C)(C)CC2=O)N1 (stereo unspecified)	0	0	0	0	-	-
COc1ccc(-c2ccc(C(=O)NCc3ccco3)c(N(C)C)n2)cc1	0	0	0	0	-	-
O=C(O)CCCCNS(=O)(=O)c1ccccc1C(F)(F)F	0	0	0	9.4	0	0
O=C(Cn1c(-c2ccccn2)nc2ccccc21)Nc1nc2ccccc2s1	0	0	0	6.0	0	0
CC(C)C[C@H]1C(=O)N2CCN(CCCc3ccccc3)C[C@@H]2C(=O)N1C	0	0	0	0	-	-
Cc1cc(C)c(OCC(=O)Nc2ccc(I)cc2)c([N+](=O)[O-])c1	0	0	0	0	-	-
